# Measurements: PubChem BioAssay
# Results filed as inconclusive are left out. The source made the active and inactive calls.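 The calls were made as follows, unless noted: active = viability increase at or above a cutoff of the median across tested compounds plus 3 SD (cut at about 8.5% in these data, passing the limit was not always enough); inconclusive = some gains above the cutoff, reason not given; inactive = the rest.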
# Assays:
# [1] = HUVEC growth inhibition – cell-based, human, primary screen (AID 575;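 active = viability at or below 30% in both replicate assays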;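 also: 100% = median of untreated cell wells with 0.1% DMSO on each plate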); settings: HUVEC proliferation, CellTiter-Glo luminescence, 72 h; at 10 µM; stronger effect = lower value
# [2] = H69AR cell proliferation blockers – human, duplicate replicates, primary screen (AID 580;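 active = viability at or under a set limit in both replicates, limit being median viability minus 3 SD, cut at about 48% in these data, passing the limit was not always enough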;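 also: 100% = mean luminescence of untreated wells and 0% = no signal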); settings: H69AR lung tumor cells viability, ATP luminescence, 72 h; at 10 µM; stronger effect = lower value
# [3] = MRP1 drug-resistance reversers in H69AR cells – cell-based, doxorubicin co-treatment, pilot screen (AID 601;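 active = viability loss from added drug above about 55%, and viability with drug at most 40%, in both replicates, limit read from the data, passing the limit was not always enough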); settings: CellTiter-Glo, 72 h, at 10 µM; for differential viability (reversal): stronger effect = higher value
# [4] = yeast transport mutant growth inhibition pilot in 384-well plates, post-Golgi transport modulator project (AID 636; in the data active = inhibition above about 31%); settings: absorbance 615 nm, about 18 h, stronger effect = higher value
# [5] = growth suppression of yeast trafficking mutant, preliminary HTS, modulators of trafficking downstream of Golgi apparatus project, 1536-format plate, OD 615 nm (AID 637; in the data active = inhibition above about 30%); settings: yeast transport mutant growth, absorbance 615 nm, 18 h; stronger effect = higher value
# [6] = S. cerevisiae growth inhibition in permissive medium (OD615), pilot counter-assay for S. cerevisiae lifespan shortening project, permissive growth control (AID 705;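 active = growth inhibition above 25% in both replicates, a cutoff set 3 SD above the mean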); settings: OD615, 24 h, at 10 µM, stronger effect = higher value
# [7] = S. cerevisiae growth inhibition in restrictive medium, OD615, pilot screen, restrictive growth control, yeast lifespan reduction project (AID 706;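 active = growth inhibition above a set limit, 3 SD over mean compound inhibition, in both replicates, cut at about 43% in these data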;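 also: modified DeaD lifespan yeast strain shifted to restrictive glucose medium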); settings: OD615, 48 h, at 10 µM, stronger effect = higher value
# [8] = doxorubicin toxicity protection in MRP-1 cells – H69AR cells, CellTiter-Glo, duplicate, MRP-1 activator project, pilot screen (AID 807); settings: H69AR viability with doxorubicin, CellTiter-Glo luminescence; at 10 µM; stronger effect = higher value;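 also: compound pretreatment 18-22 h then 72 h combined with doxorubicin; 0% = doxorubicin alone and 100% = vehicle without doxorubicin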
# [9] = viability of HCT116 without oncogenic beta-catenin – human colon tumor cells, pilot screen (AID 823;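 active = cell viability at or below a set limit in both duplicate runs, the limit being the all-compound median minus 4 SD, cut at about 23% in these data, passing the limit was not always enough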;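 also: 0% = wells killed by 20 µM Hyamine and 100% = untreated DMSO cell wells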); settings: HCT116 beta-catenin knockout viability, CellTiter-Glo, 60 h; at 10 µM; stronger effect = lower value
# [10] = RAM pathway blockade in budding yeast – dse1pr::URA3 reporter, 5-FOA selection, pilot screen (AID 869;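 active = inhibition over a set limit, the all-compound mean plus 3 SD, in both replicate runs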;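 also: 0% = DMSO wells with no growth and 100% = 10 µM 1-NA-PP1 with full growth; RAM network block rescues cells from 5-FOA so hits raise OD615 growth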); settings: S. cerevisiae dse1pr::URA3 5-FOA growth, OD615, 2 d; at 10 µM; stronger effect = higher value; strain carries analog-sensitive mutant Cbk1 kinase
# [11] = RAM signaling pathway blockade in yeast – S. cerevisiae, Pdr1DBD-CYC8 efflux-inhibited sensitized strain, primary screen (AID 1298;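 active = RAM network inhibition above 8.4% in each of two replicates, 3 SD over the compound average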;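 also: 0% = DMSO untreated cells without growth and 100% = 10 µM 1-NA-PP1 full growth; higher means more yeast growth rescued from 5-FOA killing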); settings: S. cerevisiae cbk1-as DSE1-URA3 strain, 5-FOA growth OD615, 2 d; at 50 µM; stronger effect = higher value
# [12] = viability of PTEN-null HCT116 cells – cell-based, HCT116 clonal line, CellTiter-Glo, pilot screen (AID 824;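 active = viability at or below 27.92% in each of two runs, the all-compound median minus 4 SD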;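 also: 0% = 20 µM Hyamine control and 100% = vehicle cell control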); settings: HCT116 PTEN-deleted viability, 60 h, at 10 µM, stronger effect = lower value
# [13] = H69AR cells + 2 uM doxorubicin, measured here: viability with 2 uM doxorubicin, stronger effect = lower value
# [14] = H69AR cells, compound alone cytotoxicity
SMILES,viability [1],viability [2],differential viability (reversal) ([3]; H69AR cells + 2 uM doxorubicin),"viability [3, 13]","viability [3, 14]",inhibition [4],inhibition [5],growth inhibition [6],growth inhibition [7],viability increase [8],viability [9],inhibition [10],RAM network inhibition [11],viability [12]
COC(=O)c1nc2n(n1)C(c1ccc(OC)c(OC)c1)C(C(=O)OC1CCCCC1)=C(C)N2 (stereo not drawn),88.9% (inactive),83.3% (inactive),-14.8% (inactive),98%,83.3%,-6.49% (inactive),-4% (inactive),-0.32% (inactive),-3.14% (inactive),-5.23% (inactive),97.5% (inactive),2.87% (inactive),6.75% (inactive),–
Cc1ccc(C)c(N2CCN(CCCNC(=O)Cn3cc4c(n3)CCCCC4)CC2)c1,2.8% (active),–,-31.3% (inactive),68.4%,37.1%,-2.69% (inactive),4% (inactive),-6.4% (inactive),-0.285% (inactive),-7.67% (inactive),–,0.495% (inactive),4.06% (inactive),19.6% (active)
CC1(C)Cc2c(c(=S)nc(-c3ccccc3)n2CCCN2CCOCC2)CO1,–,–,–,–,–,–,–,-12.8% (inactive),6.05% (inactive),-3.1% (inactive),97.2% (inactive),–,2.19% (inactive),–
OC(COCC1COc2ccccc2O1)CN1CCc2ccccc2C1 (stereo not drawn),–,–,–,–,–,–,–,-28.7% (inactive),-12.5% (inactive),-2.72% (inactive),86.4% (inactive),–,1.37% (inactive),90.8% (inactive)
C=CCn1c(SCC(=O)c2cccs2)nc2sc(CC)cc2c1=O,–,–,–,–,–,–,–,-5.62% (inactive),5.1% (inactive),-1.39% (inactive),76.8% (inactive),–,7.45% (inactive),83.3% (inactive)
CC(C)OCCCNS(=O)(=O)c1ccc2c(c1)oc(=O)n2C,–,–,–,–,–,–,–,-13.3% (inactive),-6.73% (inactive),-1.3% (inactive),101% (inactive),–,0.04% (inactive),97% (inactive)
CCOC(=O)C1CCN(C(C(=O)NC2CCCCC2)c2ccc(OC)cc2)CC1 (stereo not drawn),–,–,–,–,–,–,–,-4.53% (inactive),-11.7% (inactive),-1.91% (inactive),93.2% (inactive),–,3.74% (inactive),88.6% (inactive)
Cc1cc2cc(CNC(=O)C3CCCC3)ccc2n1C,–,–,–,–,–,–,–,-3.94% (inactive),-10.2% (inactive),0.45% (inactive),103% (inactive),–,2.97% (inactive),91% (inactive)
CCOc1ccc(-n2c(SCC(N)=O)nc3c([nH]c4ccccc43)c2=O)cc1,–,–,–,–,–,–,–,-16.6% (inactive),2.87% (inactive),-2.27% (inactive),62.5% (inactive),–,11.2% (inactive),71.4% (inactive)
CCCCOc1ccccc1NC(=O)CC1Nc2ccccc2NC1=O (stereo not drawn),–,–,–,–,–,–,–,6.14% (inactive),0.91% (inactive),-6.18% (inactive),–,–,7.51% (inactive),–
Cc1ccc(NC(=O)CSc2nnc(Cn3c(=O)sc4ccccc43)n2C)cc1,–,–,–,–,–,–,–,-5.8% (inactive),-12.1% (inactive),-1.58% (inactive),93.6% (inactive),–,8.73% (inactive),96.4% (inactive)
CCN1CCN(c2cc(C)c3cc(NC(=O)c4cncc(Br)c4)ccc3n2)CC1,–,–,–,–,–,–,–,-4.93% (inactive),-2.12% (inactive),-6.22% (inactive),–,–,-0.98% (inactive),–
CC(C)=CC(=O)OCC(=O)NC(=O)NC(C)(C)C,103% (inactive),97% (inactive),-3.87% (inactive),101%,97%,0.52% (inactive),-3.97% (inactive),1.02% (inactive),3.65% (inactive),-3.01% (inactive),104% (inactive),2.76% (inactive),2.91% (inactive),–
O=S(=O)(NCC(O)COCc1ccco1)c1cccs1 (stereo not drawn),114% (inactive),83.7% (inactive),-0.665% (inactive),84.3%,83.7%,-6.62% (inactive),-5.56% (inactive),-10.3% (inactive),2.05% (inactive),-3.34% (inactive),92.8% (inactive),1.09% (inactive),6.29% (inactive),–
CCCCOc1ccc(S(=O)(=O)Nc2cc(OC)ccc2OC)cc1,–,–,–,–,–,–,–,-1.52% (inactive),-16.5% (inactive),0.92% (inactive),54.8% (inactive),–,7.83% (inactive),71.3% (inactive)
COc1ccc(CCn2c(N)c(S(=O)(=O)c3cccs3)c3nc4ccccc4nc32)cc1OC,–,–,–,–,–,–,–,-4.55% (inactive),-27.6% (inactive),-2.53% (inactive),91.6% (inactive),–,8.59% (inactive),85.1% (inactive)
COCCCNc1nc2c(c(=O)[nH]c(=O)n2C)n1CC(O)COc1ccccc1C (stereo not drawn),–,–,–,–,–,–,–,-1.92% (inactive),-7.5% (inactive),-2.64% (inactive),98.9% (inactive),–,3.44% (inactive),101% (inactive)
O=C1CCC(C(=O)NC2(C(=O)NC3CCCCC3)CCCCC2)N1 (stereo not drawn),–,–,–,–,–,–,–,-0.36% (inactive),-2.28% (inactive),0.85% (inactive),99.6% (inactive),–,1% (inactive),104% (inactive)
COc1ccc(-c2cn3c(C)c(C(=O)N4CCN(c5ccc(F)cc5)CC4)sc3n2)cc1,–,–,–,–,–,–,–,-0.17% (inactive),-2.07% (inactive),0.81% (inactive),101% (inactive),–,5.28% (inactive),103% (inactive)
O=C(CSc1nnc(Cn2c(=O)sc3ccccc32)n1-c1ccccc1)N1CCCC1,–,–,–,–,–,–,–,-8.58% (inactive),-14.4% (inactive),-1.4% (inactive),97.1% (inactive),–,2.12% (inactive),97% (inactive)
Cc1ccc2oc(-c3ccc(NC(=O)CC(C)C)cc3)nc2c1,–,–,–,–,–,–,–,-9.28% (inactive),-6.46% (inactive),-0.39% (inactive),102% (inactive),–,7.81% (inactive),92.6% (inactive)
